# A selection: hits, their analogues and other compounds. The true share with any hit is near 3.5%.
# GPR151 activ: activators of human GPR151, primary screen, cell-based, PathHunter beta-arrestin, luminescence. PathHunter beta-arrestin GPR151 cells. activation, % at 11.2 µM. 1% of 650,000 active; in the data active = activation above about 4.9%;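 note: 0% = median of compound wells and 100% = cells with positive control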
# Target sequence (Q8TDV0 whole entry, looked up): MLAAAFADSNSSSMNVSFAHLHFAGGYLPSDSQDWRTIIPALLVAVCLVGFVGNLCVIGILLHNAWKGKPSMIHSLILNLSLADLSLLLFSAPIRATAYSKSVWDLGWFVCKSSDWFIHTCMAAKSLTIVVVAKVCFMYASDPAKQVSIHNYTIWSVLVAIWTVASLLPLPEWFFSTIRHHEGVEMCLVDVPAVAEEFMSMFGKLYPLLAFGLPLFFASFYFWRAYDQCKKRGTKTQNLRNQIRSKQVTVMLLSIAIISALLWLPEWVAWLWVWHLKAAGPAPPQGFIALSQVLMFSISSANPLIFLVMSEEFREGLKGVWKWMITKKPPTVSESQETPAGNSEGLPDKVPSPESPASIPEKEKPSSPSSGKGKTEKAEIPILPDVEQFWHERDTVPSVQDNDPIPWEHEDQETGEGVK
# TEAD-YAP inh: TEAD-YAP interaction inhibition, primary screen, TEAD-YAP interaction inhibitor project, luminescence, HEK-TIYL cells | TEAD-Gal4/YAP UAS-luciferase luminescence | inhibition, % at 9.12 µM | 1.4% of 640,000 active | AID 1259422, 2018; in the data active = inhibition above about 32%;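 note: 0% = median of test compound wells and 100% = reference inhibitor wells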
# FBW7 activator: FBW7 E3 ligase activators, primary screen, biochemical, AlphaScreen, human. F-box/WD repeat-containing protein 7 (Homo sapiens), Q969H0. AlphaScreen FBW7–phospho-cyclin E peptide binding, activator screen. normalized activity (activation), % at 26.1 µM. 0.13% of 650,000 active; in the data active = normalized activity above about 1.9%;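 note: purified mutant Fbw7 with reduced substrate affinity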
# MITF inh: MITF inhibitors, primary screen, biochemical, AlphaScreen, human | Microphthalmia-associated transcription factor (Homo sapiens), O75030 | AlphaScreen MITF homodimerization, bead proximity signal | inhibition, % at 2.6 µM | 0.91% of 650,000 active | AID 1259374, 2018; in the data active = inhibition above about 50%;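 note: 0% = vehicle wells with protein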
# Active calls of the source: *; i = inactive.
SMILES,GPR151 activ,TEAD-YAP inh,FBW7 activator,MITF inh
Cc1cccc2c1[nH]c1nc(N/N=C\c3c[nH]c4ccccc34)nnc12,-1,44*,0,-2
CCN1C(=O)S/C(=C/c2cccs2)C1=O,0,-32,0,-5
COC(=O)c1cc(NS(=O)(=O)c2ccc3[nH]c(=O)c(=O)[nH]c3c2)cc(C(=O)OC)c1,0,9,0,-7
O=C(Nc1ccc(Br)c2cccnc12)c1ccccc1[N+](=O)[O-],-1,-6,0,31
COc1ccc(C(NC(=O)C(C)C)c2ccc3cccnc3c2O)cc1 (centres undefined),-1,75*,-2,51*
O=C(N/N=C/c1ccc(O)cc1O)c1nn(Cc2ccccc2)c(=O)c2ccccc12,-2,64*,-1,25
CC(=O)N(/N=C1\Sc2ccccc2C1=O)c1ccccc1Cl,-2,91*,0,9
COc1ccc2c(c1)c1nc(N(C)C)nc3c1n2CCN3C,0,88*,0,12
Cc1nc(C)nc(N2CC(=O)C(C)C2=N)n1 (centres undefined),1,-3,0,-1
N#CC1=C(N)N(c2ccc(F)cc2)C2=C(C(=O)CCC2)C1c1ccc(F)cc1 (centres undefined),0,-1,0,8
CCC(C)n1c(SCc2ccccc2F)nc2ccsc2c1=O (centres undefined),0,-6,0,7
CCCNc1nc(Nc2ccc(-n3ccnc3)cc2)nc2c1ncn2-c1ccccc1,2,49*,0,3
COc1ccc(OC)c(Cc2nnc(CCC(=O)NCCCOC(C)C)o2)c1,0,-9,0,-8
Cc1cccc(C)c1NC(=O)CSC1=C(C#N)C(c2ccco2)C2=C(CCCC2=O)N1 (centres undefined),-1,9,0,14
Cc1ccc(S(=O)(=O)N2CCCCC2CCNC(=O)C(=O)NCc2ccco2)cc1 (centres undefined),-1,41*,0,-4
CCOC(=O)NN1C(=O)c2ccccc2NC1c1cc(OC)c(OC)cc1[N+](=O)[O-] (centres undefined),1,2,0,11
O=C1N=c2ccccc2=C1c1sc(=S)n(-c2ccc([N+](=O)[O-])cc2)c1O,0,3,0,9
O=C(Cc1ccccc1Cl)Nc1nc2c(s1)CCCC2,2,17,0,2
Cc1c(C(C)NC(=O)COc2ccc(Br)cc2Cl)cnn1C (centres undefined),1,-3,0,-11
COc1ccc(OC)c(NS(=O)(=O)c2ccc(-c3ccccc3)cc2)c1,0,35*,0,10
C[C@@H](c1ccccc1)n1c(=O)[nH]c2ncc(-c3ccc(C(=O)N4CCOCC4)cc3)nc21,1,-8,2.0*,12
CN(Cc1ccccc1)S(=O)(=O)c1nnc(NC(=O)c2ccco2)s1,0,2,0,3
CC(=O)Nc1cc(N2C(=O)C3C4C=CC(C4)C3C2=O)ccc1Cl (centres undefined),2,-3,0,-16
Cn1nc(-c2ccc(Cl)cc2)cc1NC(=O)CCl,-2,46*,0,-1
Cc1ccc(/C=C(/C#N)c2ccc3c(c2)OCO3)cc1[N+](=O)[O-],-1,-2,0,5
SMILES,GPR151 activ,TEAD-YAP inh,FBW7 activator,MITF inh
COc1ccc(NC(=O)c2ccc(Br)cc2)c2cccnc12,-1,5,0,24
COc1cc2c(C(=O)N(C)c3ccccc3C)cn(CC(C)C)c(=O)c2cc1OC,1,-17,2.2*,-9
CCCOc1ccc(Cc2nc3ccccc3[nH]c2=O)cc1,-1,4,0,-2
CCOCCC(=O)Nc1ccc2c(c1)OCCO2,-2,39*,0,8
CC(=O)Nc1cccc(-c2cnc3c(NCC(C)C)nccn23)c1,-2,65*,0,11
CCOC(=O)C1Nc2c(ccc(C(=O)O)c2C)C2C=CCC12 (centres undefined),1,13,-1,66*
O=C(CCc1ccccc1)c1ccc2c(c1)OCCCO2,1,-62,0,0
Cc1nc2ccc([N+](=O)[O-])cc2s1,0,12,0,8
O=C(O)C1Nc2c(Cl)cc(Cl)cc2C2C=CCC12 (centres undefined),1,8,0,59*
O=C(O)c1ccc(N/N=C/c2cccnc2)cc1,-8,33*,0,2
CC(=O)n1c2c(c3ccccc31)OC(N)=C(C#N)C2c1cc(Br)ccc1F (centres undefined),0,61*,0,2
COc1ccc(-c2nc3s/c(=C\c4ccccc4)c(=O)n3n2)cc1,1,3,0,11
O=C(Nc1ccc(-c2ccccc2)cc1)c1ccc(F)cc1,1,-22,0,-20
COCCNC(=O)C(OC(=O)c1ccco1)c1ccccc1OC (centres undefined),-1,14,1.9*,9
O=CN1CCN(Cc2ccc(Cl)cc2)CC1,1,12,0,50
COc1ccc(C(=O)N2CCN(Cc3ccc(SC)cc3)CC2)cc1OC,-1,45*,0,45
O=C(Nc1ccnc2ccccc12)c1ccc(Br)cc1,0,60*,1,2
Cn1c(=O)c2c(nc(SCCCO)n2Cc2ccccc2)n(C)c1=O,0,10,0,3
CCOC(=O)N1CCN(c2nnnn2-c2ccccc2)CC1,-1,4,1,7
Cc1ccc(N(CCC#N)C(=O)CCl)cc1,4,77*,0,10
COc1cccc(C2(O)CSC3=C(C#N)C(c4cccc(F)c4)CC(=O)N32)c1 (centres undefined),0,48*,-1,-23
COc1ccc(NC(c2cccnc2)c2ccc3cccnc3c2O)cc1 (centres undefined),0,1,-2,59*
Cc1cccc(OCCCCN2CCNCC2)c1,2,-3,0,14
Fc1ccc(C2=CC(c3ccccc3)n3nnnc3N2)cc1 (centres undefined),1,-18,0,-5
COc1ccc(OC)c(CN2C(=O)NC(=O)/C(=C\c3ccco3)C2=O)c1,3,-1,-1,57*
SMILES,GPR151 activ,TEAD-YAP inh,FBW7 activator,MITF inh
Cc1cccc(C)c1Nc1nc2ccccc2n2cnnc12,0,-2,0,2
COc1ccc(COn2ccc3ccc(S(C)(=O)=O)cc32)cc1,0,42*,0,-3
CCCOc1ccc(C2NC(=O)NC(C)=C2C(=O)OC2CCCC2)cc1 (centres undefined),-1,56*,0,-8
COc1cc(-c2nc3sc4c(c3c(=O)[nH]2)CCCC4)ccc1OC(=O)c1ccc(Cl)cc1,1,-2,0,-14
O=C(Nc1nc2ccccc2[nH]1)c1ccc([N+](=O)[O-])cc1Cl,-6,18,0,3
COc1cccc(C(=O)/C=C/Nc2ccc(F)cc2F)c1,-4,71*,0,9
Cc1ncn(-c2ccc(Nc3ncc4cccc(N5CCOCC5)c4n3)cc2)n1,0,48*,0,1
CN1/C(=C/C=C(C#N)C#N)C=Cc2ccccc21,0,-9,0,9

# Screening results from PubChem BioAssay.
